Bioassay records: PubChem, several laboratories
GRK2 aptamer HTS: inhibitors of human GRK2 displacing RNA aptamer. bead flow cytometry, FAM-aptamer displacement from GRK2. inhibition of aptamer binding, % at 10 µM. 330,000 compounds, 0.59% hits. AID 488847;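 active = inhibition of aptamer binding above 40%, roughly 3 SD of noise, on plates passing a quality check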;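 also: median bead fluorescence of bound FAM aptamer so fluorescent compounds give negative values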
VLA-4 inh: inhibition in a human VLA-4 binding assay | P13612 | inhibition, % (about 7 µM as worked out from the volumes in the protocol) | 330,000 compounds, 0.2% hits | VLA-4 expressing cells, ligand binding flow cytometry
LANA-H2B inh: blocks KSHV LANA binding to histone H2A/H2B | Q9QR71 | cell-free LANA-H2A/H2B peptide, fluorescence polarization | inhibition, % (no concentration beside the values) | 320,000 compounds, 0.6% hits; in the data active = inhibition mostly above about 10%, no sharp cut-off; inactive = mostly below about 6.7%
HDAC3 inhib: blocks human histone deacetylase 3 | O15379 | recombinant HDAC3, fluorogenic peptide/trypsin coupled, fluorescence | inhibition, % at 8.3 µM | 320,000 compounds, 0.15% hits; in the data active = inhibition above about 26%, passing the limit was not always enough
Pemphigus Ab inh: inhibitors of pemphigus antibody binding to human desmoglein-3. DSG3-coupled beads, scFv-anti-DSG3-GFP binding, flow cytometry; hits give low values. binding (percent of control), % at 10 µM. 310,000 compounds, 0.48% hits. AID 588358;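 active = binding more than 3 SD below its plate's average and above zero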;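 also: hits lower antibody fragment binding to DSG3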
PKD1 kinase inh: PKD1 (human) kinase inhibition; Q15139; PKD1 kinase fluorescence polarization assay; inhibition, % (concentration not given with the values); 200,000 compounds, 0.056% hits; AID 797
VLA-4 mod pick: human VLA-4 allosteric modulation in cherry picked compounds | inhibition, % at 6.7 µM | shares compounds with VLA-4 inh | AID 2813 | 1,300 compounds, 2% hits | U937 cells, HUTS-21 LIBS mAb binding, flow cytometry; LDV ligand present at threefold Kd; in the data active = inhibition above about 40%;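 also: 0% = ligand without compound and 100% = no ligand background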
The depositor's hits bear a star; i = inactive; u = inconclusive; x = no result shown; ! = not active in a repeat. In the library only some 1.8% were active in any assay of this set; here they are far more common. Rule as the data show it, unless noted: active = inhibition above about 50%; inactive = the rest.

SMILES	GRK2 aptamer HTS	VLA-4 inh	LANA-H2B inh	HDAC3 inhib	Pemphigus Ab inh	PKD1 kinase inh	VLA-4 mod pick
CCn1c(SCC(=O)Nc2nc(C)cs2)nnc1C(NC(=O)c1ccccc1Cl)C(C)C (stereo unspecified)	0	0	2	1	106	0	-7
C#CCOc1ccc2c(C)cc(=O)oc2c1	0	52*	-20	-14	106	1	i
C=CCNC(=O)c1ccccc1NC(=O)COc1ccccc1	1	54*	-1	5	98	0	12
COC(=O)/C=C1\SC(=NC(=O)c2ccc(C)cc2)NC1=O	0	51*	2	5	101	1	2
CC1=C(C(=O)OCC2CCCO2)C(c2ccncc2)C2=C(CCCC2=O)N1 (stereo unspecified)	2	92*	-5	-8	113	-3	1
CCC(=O)c1cn(CC(=O)Nc2ccc(C)cc2C)c2ccccc12	0	-1	4	1	96	x	0
O=C(Nc1cccc(Cl)c1)Nc1ccccc1C(=O)O	2	8	-4	x	92	x	-6
Cc1ccc(C)n1NC(=O)c1ccccc1	13	-1	2	-1	102	0	x
Cc1ccc(S(=O)(=O)N(C)CC(=O)NCCCn2ccnc2)cc1	0	0	-3	6	103	x	x
CC(CCc1ccccc1)NC(=O)Cc1cccs1 (stereo unspecified)	0	3	-3	-4	104	-2	x
Nc1ccc(N2CCCCC2)c(S(=O)(=O)Nc2ccccc2Cl)c1	1	14	-1	-4	103	x	x
O=c1[nH]c(=O)n(C2CC(O)C(CO)O2)cc1I (stereo unspecified)	x	x	x	x	101	x	x
O=c1c2[nH]c3cccc(Cl)c3c2ncn1Cc1ccco1	0	-1	-1	-1	87	x	14
N#CC1=C2SCN(c3ccccc3)CN2C(=O)CC1c1ccccc1Cl (stereo unspecified)	1	-10	-2	0	92	2	x
CC(=O)c1c(C)[nH]c(C(=O)COC(=O)C2CC2)c1C	0	-4	-1	3	97	-1	x
COc1cccc(OC)c1C(=O)Nc1c(C)n(C)n(-c2ccccc2)c1=O	3	0	12	5	101	-5	6
CN(Cc1cnc2nc(N)nc(N)c2n1)c1ccc(C(=O)N[C@@H](CCC(=O)O)C(=O)O)cc1	1	55*!	2	-6	109	x	-2
NS(=O)(=O)c1ccc(CNC(=O)Cc2ccccc2F)cc1	2	2	2	1	123	1	x
COc1ccc(N(C(=O)C2COc3ccccc3O2)C(C(=O)NC2CCCCC2)c2ccccc2)cc1OC (stereo unspecified)	1	18	-2	2	98	-3	x
CC1CCCC(C)N1C(=O)CN1C(=O)NC2(CCOc3ccccc32)C1=O (stereo unspecified)	x	x	x	x	106	x	x
Cc1c(NC(=O)CCC(=O)N2CCCCC2)c(=O)n(-c2ccccc2)n1C	0	19	9	1	x	-18	2
CC1=C(C)CC(C(=O)NCc2ccc3c(c2)OCO3)C(C(=O)O)C1 (stereo unspecified)	2	6	3	-8	107	-7	x
CCn1c(=O)c(C(=O)Nc2nc3ccccc3[nH]2)c(O)c2ccccc21	81*	5	-1	-9	96	-2	x
CCOC(=O)c1c(C)[nH]c(C(=O)COC(=O)C2(C)CC2(Cl)Cl)c1C (stereo unspecified)	4	-9	-1	7	106	2	3
CCOc1ccccc1/C=C(/C#N)C(N)=O	0	1	-6	x	89	x	2
CCOC(=O)c1c(C)[nH]c(C(=O)COC(=O)c2ccccn2)c1C	1	-10	2	13	100	-4	-5
C=CCNc1ncnc2c1cnn2-c1cccc(C)c1	0	66*	-5	0	97	-9	6
CN(C)C(=O)CN1C(=O)NC(c2ccccc2)(c2ccccc2)C1=O	0	3	1	u	x	x	x
Cc1cc(C)n(-c2nc3c(c(=O)[nH]c(=O)n3C)n2Cc2cccc(Br)c2)n1	2	54*	4	7	113	3	6
